Source: PubChem BioAssay
BAP1 block – inhibitors of human BAP1 deubiquitinase. Q92560. recombinant BAP1, Ub-AMC hydrolysis fluorescence kinetic; stronger effect = lower value. calls only at 20 µM. 72,000 tested, 0.48% active. AID 436;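 active = activity remaining at or below 50% of control, provided the compound also passes the data quality filters; inactive = the rest, including low values that fail the filters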
Target sequence (Q92560 whole entry, looked up): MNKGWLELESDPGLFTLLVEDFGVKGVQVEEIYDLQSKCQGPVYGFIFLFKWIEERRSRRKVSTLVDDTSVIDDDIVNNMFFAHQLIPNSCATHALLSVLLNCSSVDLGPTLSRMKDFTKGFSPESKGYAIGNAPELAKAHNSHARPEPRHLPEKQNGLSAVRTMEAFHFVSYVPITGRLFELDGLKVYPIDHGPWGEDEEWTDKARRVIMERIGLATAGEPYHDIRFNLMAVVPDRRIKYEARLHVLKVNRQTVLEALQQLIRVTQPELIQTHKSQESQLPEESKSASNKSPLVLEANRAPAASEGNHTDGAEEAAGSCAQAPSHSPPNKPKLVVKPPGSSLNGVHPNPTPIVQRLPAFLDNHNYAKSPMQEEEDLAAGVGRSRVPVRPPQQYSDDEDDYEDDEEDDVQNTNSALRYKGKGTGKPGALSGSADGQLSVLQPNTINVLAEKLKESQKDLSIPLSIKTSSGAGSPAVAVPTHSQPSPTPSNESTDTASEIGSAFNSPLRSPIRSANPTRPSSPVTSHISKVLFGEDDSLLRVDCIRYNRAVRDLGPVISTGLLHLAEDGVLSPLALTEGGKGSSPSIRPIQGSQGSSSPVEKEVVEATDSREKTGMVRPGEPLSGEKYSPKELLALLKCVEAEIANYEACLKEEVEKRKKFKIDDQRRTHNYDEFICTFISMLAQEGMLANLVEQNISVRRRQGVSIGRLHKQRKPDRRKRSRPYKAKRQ
sEH inhibitor – inhibitors of human soluble epoxide hydrolase; P34913; recombinant human sEH enzymatic activity assay; inhibition, % at 2 µM; 91,000 tested, 0.34% active; AID 707; in the data active = inhibition above about 80%
Calb biofilm kill – kills Candida albicans biofilms; C. albicans biofilm + clotrimazole, Alamar Blue; inhibition, % at 6 µM; 85,000 tested, 0.14% active; AID 834;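 active = inhibition above 20%; inactive = inhibition below 20%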;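 note: preformed 24 hr biofilms exposed to compound for 48 hr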
PTPN22 inh 2 – blocks human PTPN22 phosphatase activity; inhibition, % at 2 µM; AID 640; recombinant LYP catalytic domain, DiFMUP fluorescence; 96,000 tested, 0.21% active;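 active = inhibition at 2 µM at or above a set limit, the screen mean plus 3 SD, cut at about 24% in these data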
LYP act – increases human PTPN22 phosphatase activity; activation, % at 2 µM; Q9Y2R2; AID 697; 96,000 tested, 0.11% active; recombinant LYP, DiFMUP fluorescence; 0 = plate median, 100 = signal doubled;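 active = activation at 2 µM above a set limit, the mean plus 5 SD, cut at about 37% in these data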
sEH activator – increases human soluble epoxide hydrolase activity. purified human sEH enzymatic activity, activator screen. activation, % at 2 µM. 91,000 tested, 0.04% active. AID 717; in the data active = activation above about 37%
Of the large screens only hits and unclear results are named; the others gave an inactive call. Shown are actives, neighbours in structure and some others; about 0.79% of the full set was active somewhere.

COc1ccc(-c2ccc3c(N)c(C(=O)c4ccc(OC)c(OC)c4)sc3n2)cc1	none (no result: BAP1 block, Calb biofilm kill)
Cn1nc(-c2ccc(Cl)cc2)nc2c(=O)n(C)c(=O)nc1-2	PTPN22 inh 2 45 (no result: BAP1 block)
Cc1ccc(/C=C2\SC(=S)N(CCCC(=O)Nc3ccccn3)C2=O)cc1	none (no result: BAP1 block, Calb biofilm kill)
CCOC(=O)c1c(NC(=O)CCC(=O)O)sc2c1CCCC2=O	none (no result: sEH inhibitor, Calb biofilm kill, PTPN22 inh 2, LYP act, sEH activator)
CCCCCCCCCCCCCCC[C@H](O)[C@H](N)CO	BAP1 block active (no result: sEH inhibitor, Calb biofilm kill, PTPN22 inh 2, LYP act, sEH activator)
COc1ccc(C(=O)c2sc3nc(-c4ccccc4)ccc3c2N)cc1OC	PTPN22 inh 2 25 (no result: BAP1 block, Calb biofilm kill)
CN(C)c1ccc(C2N3CC4(C)CN2CC(C)(C3)C4O)cc1 (stereo not drawn)	none (no result: sEH inhibitor, PTPN22 inh 2, LYP act, sEH activator)
COC(=O)c1c(NC(=O)CSc2ncnc3c2cnn3-c2ccccc2Cl)sc2c1CCCC2	none (no result: BAP1 block)
O=C(O)COc1ccc2c(c1)C(=O)c1cc(OCC(=O)O)ccc1-2	none (no result: sEH inhibitor, Calb biofilm kill, PTPN22 inh 2, LYP act, sEH activator)
COc1ccc(-n2c(=S)[nH]c3c(c2=O)C2(CCCC2)Cc2ccccc2-3)cc1	none (no result: sEH inhibitor, Calb biofilm kill, PTPN22 inh 2, LYP act, sEH activator)
O=C(Nc1ccc2oc(-c3ccc4ccccc4c3)nc2c1)c1ccc2c(c1)OCCO2	PTPN22 inh 2 31 (no result: BAP1 block, Calb biofilm kill)
O=C(Cc1cnn(-c2ccccc2)c1)c1ccc(O)c(O)c1O	PTPN22 inh 2 29 (no result: BAP1 block)
O=C(CSc1nc2ccccc2c(=O)n1-c1ccccc1)Nc1ccc(Cl)cc1	none (no result: sEH inhibitor, Calb biofilm kill, PTPN22 inh 2, LYP act, sEH activator)
Cc1ccc(C2C3=C(CC(c4ccccc4Cl)CC3=O)Nc3ccccc3N2C(=O)CCC(=O)O)cc1 (stereo not drawn)	none (no result: sEH inhibitor, Calb biofilm kill, PTPN22 inh 2, LYP act, sEH activator)
O=c1oc2ccccc2c(O)c1[N+](=O)[O-]	none (no result: sEH inhibitor, Calb biofilm kill, PTPN22 inh 2, LYP act, sEH activator)
O=C(C1CC1)N1CCN(C(c2ccccc2)c2ccccc2)CC1	Calb biofilm kill 41 (no result: BAP1 block)
Cc1ccc(-n2c(Cc3cccn3C)nnc2SCC(=O)Nc2nnc(C)s2)cc1	none (no result: sEH inhibitor, sEH activator)
Cc1ccc2nc(-c3ccc(NC(=O)c4ccc(S(=O)(=O)N5CC(C)CC(C)C5)cc4)cc3)sc2c1 (stereo not drawn)	none (no result: sEH inhibitor, Calb biofilm kill, PTPN22 inh 2, LYP act, sEH activator)
NC(=O)c1oc2ccccc2c1NC(=O)C1CCCCC1	Calb biofilm kill 21 (no result: sEH inhibitor, PTPN22 inh 2, LYP act, sEH activator)
Cc1oc2c(CN(C)C)c(O)ccc2c(=O)c1-c1ccc2c(c1)OCCO2	none (no result: sEH inhibitor, Calb biofilm kill, PTPN22 inh 2, LYP act, sEH activator)
N#Cc1c(NC(=O)CSc2ncnc3c2cnn3-c2ccccc2Cl)sc2c1CCCC2	BAP1 block active
O=C(N/N=C\c1ccc(Cl)s1)c1cccs1	sEH inhibitor 94 (no result: BAP1 block, Calb biofilm kill)
O=C(NCc1ccco1)c1ccc2nc3sc4c(c3c(=O)n2c1)CCCC4	PTPN22 inh 2 25 (no result: Calb biofilm kill)
CC1CCc2c(sc(NC(=O)c3ccc(Cn4cc([N+](=O)[O-])cn4)o3)c2C#N)C1 (stereo not drawn)	PTPN22 inh 2 25 (no result: BAP1 block)
O=c1c2c(nc3cc(-c4ccccc4)[nH]n13)CCC2	none (no result: sEH inhibitor, sEH activator)
Cc1cc2nc3c(c(=O)n2[nH]1)CCCC3	sEH activator 37 (no result: BAP1 block)
O=C(Nc1ccc(Br)cc1)c1nc2nc(-c3ccccc3)cc(C(F)(F)F)n2n1	none (no result: sEH inhibitor, Calb biofilm kill, PTPN22 inh 2, LYP act, sEH activator)
CCCCNS(=O)(=O)c1ccc(NS(=O)(=O)c2c(C)cc(C)cc2C)cc1	PTPN22 inh 2 28 (no result: BAP1 block)
CC1CC(C)CN(S(=O)(=O)c2ccc(C(=O)Nc3nc(-c4ccccc4)cs3)cc2)C1 (stereo not drawn)	none (no result: sEH inhibitor, Calb biofilm kill, PTPN22 inh 2, LYP act, sEH activator)
CN(C)/C=C/C(=O)c1ccc(F)cc1	PTPN22 inh 2 26 (no result: BAP1 block, Calb biofilm kill)
CC(C)C12CN3CC(C(C)C)(CN(C1)C3c1ccccc1)C2O (stereo not drawn)	sEH activator 39
CCOc1ccc(NC(=O)c2cc3cc4ccc(OC)cc4nc3o2)cc1	Calb biofilm kill 58 (no result: BAP1 block)
Cc1nnc(NC(=O)CSc2nnc(Cc3cccn3C)n2-c2cccc(C(F)(F)F)c2)s1	Calb biofilm kill 24 (no result: sEH inhibitor, PTPN22 inh 2, LYP act, sEH activator)
O=C(O)CCCN1C(=O)/C(=C/c2ccc(-c3nc4ccccc4s3)o2)SC1=S	PTPN22 inh 2 41 (no result: BAP1 block, Calb biofilm kill)
Cc1ccc(N(C(C)C(=O)O)S(=O)(=O)c2cccnc2)cc1 (stereo not drawn)	Calb biofilm kill 24
N#Cc1c(NC(=O)c2ccc(Cn3cc(Br)cn3)o2)sc2c1CCCCC2	none (no result: BAP1 block)
CCNS(=O)(=O)c1ccc(NS(=O)(=O)c2cc(C)ccc2C)cc1	none
O=c1c(/C=N/Nc2ccccc2)c(Sc2nnnn2-c2ccccc2)nc2ccccn12	PTPN22 inh 2 24 (no result: BAP1 block, Calb biofilm kill)
Cc1ccc(Nc2cc(C)nn2-c2nc(C)cc(=O)[nH]2)cc1	PTPN22 inh 2 26 (no result: sEH inhibitor, sEH activator)
O=C(NNC(=O)c1ccc2ccccc2c1O)c1ccccc1Cl	PTPN22 inh 2 24 (no result: BAP1 block, Calb biofilm kill)
Cc1ccnc(NC(=O)c2cc(C)ccc2[N+](=O)[O-])c1	none (no result: sEH inhibitor, Calb biofilm kill, PTPN22 inh 2, LYP act, sEH activator)
COc1ccc(S(=O)(=O)N2CC3CCCN3c3cc(C(F)(F)F)ccc32)cc1 (stereo not drawn)	PTPN22 inh 2 25 (no result: BAP1 block, Calb biofilm kill)
COc1ccc2cc3cc(C(=O)NCc4ccccn4)oc3nc2c1	none (not shown: BAP1 block, Calb biofilm kill)
NC(=O)c1oc2ccccc2c1NC(=O)CN1CCCCC1	none
